# Source: PubChem (National Center for Advancing Translational Sciences (NCATS))
# Rows were chosen to be rich in hits. Some 18% of all compounds tested hit in one or more screens of this group.
# DT40 TDP1 no CPT = qHTS for Inhibitors of human tyrosyl-DNA phosphodiesterase 1 (TDP1): qHTS in cells in absence of CPT; DT40 Tdp1-/- hTDP1 cells, no CPT, ATP luminescence, 48 h; AID 686978, 2013; Potency, µM (doses to about 46.2 µM), for the others: top-dose activity change, negative = growth inhibition, most hits filed as inhibitors; actives 15% (n = 420,000); also: potency is read from the fitted curve at half-maximal effect; nearly all actives have a fitted effect of over 55% in size
#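 Growth of hTDP1-complemented DT40 Tdp1-knockout cells is measured by ATP luminescence after at least 48 hr compound exposure at 37 °C, with DMSO substituting for the 20 nM CPT used in the parallel screen.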
# LDHA block = qHTS assay for inhibitors of human lactate dehydrogenase | actives 0.15% (n = 480,000) | AID 1347041, 2019 | purified LDHA, NADH/diaphorase-resazurin fluorescence; active compounds read low | activity change, % (values are at about 110 or 230 µM); in the data active = activity change below about -30%; inconclusive = mostly about -25% to -30%;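 also: plate controls were DMSO wells for no effect and wells without enzyme for full effect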
#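 Remaining NADH was detected by diaphorase (0.133 mg/mL) converting 37 µM resazurin to fluorescent resorufin, read at 0 and 20 minutes. The preceding 5-minute room-temperature reaction used 2 nM LDHA, 0.2 mM sodium pyruvate and 0.06 mM NADH at pH 7.4.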
# Gal4-VP16 FLuc = VP16 counterscreen qHTS for inhibitors of ROR gamma transcriptional activity | AID 2546, 2010 | actives 3.5% (n = 310,000) | Drosophila S2 Gal4-VP16 UAS-luciferase, luminescence, 20 h | Potency, µM (top dose mostly 53.6 µM), without a hit: at the top dose activity, negative = inhibition, most hits filed as inhibitors;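 also: Gal4-VP16 expression switched on by copper sulfate through the metallothionein promoter; potency is read from the fitted curve at half-maximal effect; nearly all actives have a fitted effect of over 50% in size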
# TDP1 cell CPT = qHTS for Inhibitors of human tyrosyl-DNA phosphodiesterase 1 (TDP1): qHTS in cells in presence of CPT; chicken DT40 Tdp1-/-;hTDP1 cells + 20 nM CPT, ATP luminescence, 48 h; Potency, µM (highest dose often 46.2 µM), for the others: at the highest dose activity change, negative = growth inhibition, most hits filed as inhibitors; actives 12% (n = 420,000); also: potency is read from the fitted curve at half-maximal effect; nearly all actives have a fitted effect of over 55% in size
#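 Chicken DT40 Tdp1-/- cells complemented with human TDP1, 400 cells/well, exposed to compounds plus 20 nM camptothecin for at least 48 h at 37 C; viability read as ATP content by CellTiter-Glo luminescence.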
# IL1B secr inh = qHTS for Inhibitors of Inflammasome Signaling: IL-1-beta AlphaLISA Primary Screen | AID 743279, 2014 | THP-1 LPS/ATP IL-1B secretion, AlphaLISA, 16 h; active compounds read low | activity change, % at 57.5 µM | actives 4.7% (n = 360,000); in the data active = activity change below about -50%; inconclusive = mostly about -30% to -49%
#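 THP-1 cells pretreated 1 hr with compounds (up to 57.5 uM final), then stimulated with LPS (250 ng/mL final) plus ATP (1.25 mM final); secreted IL-1B measured by AlphaLISA after 16 hr, decreased signal indicating inhibition.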
# RORg inh = qHTS for inhibitors of ROR gamma transcriptional activity; Nuclear receptor ROR-gamma (Mus musculus), P51450; Potency, µM (series often up to 53.6 µM), inactives show top-dose activity change, negative = inhibition, actives largely listed as inhibitors; Drosophila S2 Gal4-RORgamma UAS-luciferase reporter, 20 h; actives 5.4% (n = 310,000); AID 2551, 2010; also: potency is read from the fitted curve at half-maximal effect; nearly all actives have a fitted effect of over 60% in size
# Target sequence (P51450 whole entry, looked up, the tested form may be a part): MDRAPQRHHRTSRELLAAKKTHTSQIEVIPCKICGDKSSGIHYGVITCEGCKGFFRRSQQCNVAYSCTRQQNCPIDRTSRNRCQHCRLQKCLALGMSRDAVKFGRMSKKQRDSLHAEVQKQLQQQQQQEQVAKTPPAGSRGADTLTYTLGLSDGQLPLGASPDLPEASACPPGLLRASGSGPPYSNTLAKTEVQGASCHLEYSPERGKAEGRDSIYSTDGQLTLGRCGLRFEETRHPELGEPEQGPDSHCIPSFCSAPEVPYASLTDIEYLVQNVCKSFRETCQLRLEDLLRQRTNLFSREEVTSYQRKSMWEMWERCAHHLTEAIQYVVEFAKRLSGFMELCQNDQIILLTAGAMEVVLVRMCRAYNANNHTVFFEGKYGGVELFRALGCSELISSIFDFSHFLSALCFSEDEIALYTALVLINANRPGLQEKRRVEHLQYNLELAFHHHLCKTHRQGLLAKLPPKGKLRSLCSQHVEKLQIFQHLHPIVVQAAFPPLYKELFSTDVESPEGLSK
#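 Drosophila S2 cells stably expressing Gal4-DBD/mouse RORγ fusion under metallothionein promoter plus UAS-luciferase; compound 1 h, then 700 uM CuSO4 induction for 20 h at ambient temperature; inhibition read as reduced luminescence.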
# * = called active by the depositor; u = inconclusive; x = no result shown; ! = not confirmed by another sample; [ ] = dose if it differs, or a comment. Unless noted, calls follow the shape of the dose curve; as a rule, active = well fitted curve in the direction sought with a large enough effect; inconclusive = small, poorly fitted or top-dose-only effect, or another doubt; inactive = no such curve, though single readings can be large; an effect the other way counts as inactive or inconclusive. Unless noted, % is scaled to controls: 0 for no effect and ±100 for the full control effect.
SMILES,DT40 TDP1 no CPT,LDHA block,Gal4-VP16 FLuc,TDP1 cell CPT,IL1B secr inh,RORg inh
CC1=C(C(=O)N2CCOCC2)C(c2ccc(O)cc2)NC(=S)N1 (stereo unspecified),1%,-14,-1%,9%,3,-12%
N#Cc1ccccc1CSC1=NCCS1,-17%,-6,-10%,0%,-89*,-3%
C[C@]12c3[nH]c4ccc(Cl)cc4c3CCN1C(=O)[C@@H](CC(=O)NCC13CC4CC(CC(C4)C1)C3)C[C@@H]2C(=O)N1CCCCC1,16µM*,4,x,16µM*,-60*,x
CCC(NC(=O)CC1C=CCC1)C12CC3CC(CC(C3)C1)C2 (stereo unspecified),x,6,x,x,x,x
CCCOC(=O)c1cn(C)nc1S(=O)(=O)N1CCSCC1,x,-2,x,x,x,x
COc1ccc(CCNC(=O)Cn2c(=O)c3cccn3c3ccccc32)cc1OC,23µM*,-3,x,u,x,x
CCOc1ccc(CCN2C(=O)C(=O)N([C@@H](CC(C)C)CN3CCC[C@H]3CN3C(=O)C(=O)NC[C@@H]3Cc3ccc(O)cc3)C[C@@H]2CC(C)C)cc1,u,-1,x,u,-54*,x
COc1ccccc1N(CC(=O)Nc1cccc(C(F)(F)F)c1)S(C)(=O)=O,-24%,0,9%,7%,-5,23%
Cn1nc(-c2ccccc2F)c2cc(C(=O)NCc3cccc(Cl)c3)sc21,u,-10,x,15µM*,x,x
COc1ccc(-c2cc(C)no2)cc1S(=O)(=O)NCc1ccc(OC(C)C)cc1,18µM*!,-1,4%,u,49,-13%
OC1C=CSc2nc3ccccc3n21 (stereo unspecified),15µM*,-7,-2%,13µM*,u,-38%
CN(Cc1ccccc1O)CC1CCCN(CCc2ccc(Cl)cc2)C1 (stereo unspecified),u,-16,3%,u,-14,-28%
Fc1ccc(Cn2cccc2C2=NC(c3ccccc3)CO2)cc1 (stereo unspecified),4%,0,-8%,-25%,-10,26%
c1csc(-c2ccc(N3CCOCC3)nn2)c1,8.2µM*,-11,11µM*,u,-13,u
Cc1ccc(C(=O)Nc2cc(S(=O)(=O)N3CCCCC3)ccc2Oc2ccccc2)cn1,x,8,x,x,x,x
CCOc1ccc(NC(=O)C(=O)c2cc(C)n(-c3cc(C)cc(C)c3)c2C)cc1,21µM*,1,x,u,x,x
Cc1cc(C)cc(NC(=O)c2ccc(NC(=O)c3ccco3)cc2)c1,u,-5,14%,21µM*,x,17%
CCOc1ccc(N(C(C)C(=O)NCc2ccc(Cl)cc2Cl)S(C)(=O)=O)cc1 (stereo unspecified),x,1,x,x,x,x
COc1cccc(C(=O)C2CCCN(Cc3cn(C)nc3-c3ccccc3)C2)c1 (stereo unspecified),u,-7,3%,23µM*,-11,12%
O=C(N/N=C/c1cccs1)c1cccc(Cl)c1,x,3,x,x,x,x
COc1cc(Nc2ccn3nc(-c4ccccc4Cl)cc3n2)cc(OC)c1OC,21µM*,-1,x,u,0,x
Cn1cnc2c1c(=O)n(CCCSCc1ccccc1)c(=O)n2C,x,0,x,x,x,x
Cc1cccc(N/N=C/c2ccc(F)c(F)c2)c1,x,0,x,x,x,x
Cc1ccc(NC(=O)c2cccnc2)c([N+](=O)[O-])c1,18µM*,0,0%,18µM*,u,-5%[1.91 µM]
COC(=O)c1ccc2c(=O)n(Cc3ccc(C(=O)NC4CCCC4)cc3)c(=S)[nH]c2c1,u,0,26%,u,17,-6%
